Lassa entry inh: inhibitors of Lassa virus binding or cell entry; Lassa virus pseudotype entry inhibition, cell reporter; Potency, µM (titrated, usually from 37.9 µM), for inactives: at the highest dose activity change, negative = inhibition, usual class: inhibitors; actives 1.2% (n = 300,000); calls by dose curve; tested in HEK293 cells; note: potency is the fitted concentration of half-maximal effect; nearly all actives have a fitted effect of over 50% in size
MARV entry inh: Marburg virus entry inhibition | Marburg virus pseudotyped entry inhibition, cell reporter | Potency, µM (titrated, usually from 37.8 µM), inactives show at the top dose activity change, negative = inhibition, usual class: inhibitors | actives 1.8% (n = 300,000) | AID 540276; calls by dose curve; tested in HEK293 cells; note: potency is the fitted concentration of half-maximal effect
Vaccinia Venus: vaccinia inhibition (Venus reporter) | Vaccinia virus Venus reporter expression, fluorescence | Potency, µM (highest dose often 36.5 µM), without a hit: top-dose activity change, negative = inhibition, most hits filed as inhibitors | actives 0.46% (n = 330,000) | AID 720580; calls by dose curve; tested in A549 cells; note: potency is the fitted concentration of half-maximal effect; nearly all actives have a fitted effect of over 30% in size
HCMV inh: blocks human cytomegalovirus replication | HFF cells, HCMV-luciferase reporter, 72 h; active compounds read low | activity change, negative = inhibition, % at 57.5 µM | actives 4.5% (n = 410,000); in the data active = activity change below about -60%; inconclusive = no clear call, values can overlap the other calls; inactive = above about -39%
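Steps: HFFs plated, 16 h 37C; compounds added; HCMV-luciferase added to MOI 1 PFU/cell; 72 h 37C; OneGlo reagent, 5 min room temperature; luminescence read, normalized to controls.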
VACV mCherry inh: inhibitors of vaccinia virus infection (mCherry reporter signal); actives 0.63% (n = 310,000); Potency, µM (series often up to 36.5 µM), for inactives: at the top dose activity change, negative = inhibition, most hits filed as inhibitors; Vaccinia virus mCherry reporter infection, fluorescence; AID 720579; calls by dose curve; tested in A549 cells; note: potency is the fitted concentration of half-maximal effect; nearly all actives have a fitted effect of over 35% in size
HCV inhibitor: HCV inhibition; Huh7.5.1 HCVcc-Cre infection, luciferase reporter, 44 h; Potency, µM (doses to about 41.8 µM), for inactives: at the highest dose activity change, negative = inhibition, usual class: inhibitors; actives 3.4% (n = 340,000); AID 651820; active = well fitted inhibition curve with a large enough effect; inconclusive = small, poorly fitted or top-dose-only effect, or another doubt; inactive = no such curve, though single readings can be large or run the other way; note: potency is the fitted concentration of half-maximal effect
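Reporter virus HCVcc-Cre (~0.5 moi) infects cells exposed to compound; seeding density 1,000 cells/well with 4 h settling beforehand. Luminescence, 15 sec read, taken 44 h post-infection following a 15 min RT substrate incubation.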
Active calls of the source: *; i = inactive; ? = inconclusive; . = not tested or not shown; [ ] = remark or other dose. Only some compounds are listed: those with a hit (about 7.8% of all), similar ones and a draw of the others. % is set by controls: 0 for no effect and ±100 for the full control effect.

SMILES | Lassa entry inh | MARV entry inh | Vaccinia Venus | HCMV inh | VACV mCherry inh | HCV inhibitor
C[n+]1c(/C=C/c2ccc3c(c2)OCO3)ccc2ccccc21 | 0%[46.1 µM] | ? | -14% | -66* | i | 9%
O=C(Nc1ccc(-c2csc(Nc3cccc(C(F)(F)F)c3)n2)cc1)c1cc([N+](=O)[O-])cc(C(F)(F)F)c1 | . | . | ? | -78* | -29% | ?
CC(=O)Nc1ccc(OCC(O)CNC(C)C)cc1 (centres undefined) | . | . | -11% | -18 | i | 20%
COc1ccccc1OCCCCN1CCN(c2ccccc2OC)CC1 | 8% | -17% | -10% | -15 | -13% | ?
Cc1ccc2[nH]c(O)c(N=NC(=O)CCc3ccccc3)c2c1Br | 1% | 8% | -1% | -61* | -12% | -23%
O=C(NCCc1nnc2n1CCN(Cc1ccsc1)CC2)c1ccc(F)cc1 | . | . | -7% | . | -20% | .
Cc1ccc(-n2ncc3c(Nc4cccc(C(F)(F)F)c4)ncnc32)cc1C | ? | . | -4% | -65* | -10% | .
CCn1cc(C(=O)NCc2ccccc2Cl)c(=O)c2cc(S(=O)(=O)N3CCCCCC3)ccc21 | -1%[46.1 µM] | 1%[46.1 µM] | ? | 30 | ? | .
CNCC/C=C1/c2ccccc2CSc2ccccc21 | ? | ? | ? | -34 | ? | 10µM*
CN1/C(=C/C(=O)C2CC2)C(C)(C)c2ccccc21 | 5% | -22%[46.1 µM] | -23% | -22 | -2% | 12%
Cc1ccc2c(CC(=O)N3CCN(S(=O)(=O)c4cccs4)CC3)coc2c1 | -14% | -18%[46.1 µM] | -15% | 11 | . | -2%
Cn1c(=O)c2c(nc(NCCO)n2CCCc2ccccc2)n(C)c1=O | . | . | . | -3 | . | 16µM*
CCOC(=O)c1cccc(NC(=O)CCn2c(=O)oc3ccccc32)c1 | ? | ? | 3% | ? | -14% | -27%
N#Cc1cccc(C(Br)S(=O)(=O)c2ccccc2)c1 (centres undefined) | . | . | ? | -91* | ? | .
CN1C2CCC1CC(OC(c1ccc(F)cc1)c1ccc(F)cc1)C2 (centres undefined) | . | . | -21% | . | -14% | .
O=c1c2ccccc2nc(N2CCN(c3cccc(Cl)c3)CC2)n1-c1ccccc1 | ? | ? | -22% | 37 | -25% | .
O=C(CSc1nnc(NC(=O)c2cccc(Br)c2)s1)NCC1CCCO1 (centres undefined) | -15% | -7% | -10% | -98* | i | 9%
CN(C(=O)CSc1nc2ncccc2o1)c1ccc(F)cc1 | 8%[46.1 µM] | . | -8% | -33 | -13% | .
Cn1c(SCC(=O)Nc2ccccc2)nc2ccccc2c1=O | ? | 4µM* | -11% | ? | -9% | ?
COc1ccccc1-c1cnn2c(NCCc3ccccc3)cc(C)nc12 | -32%[46.1 µM] | -2%[46.1 µM] | -9% | -2 | -9% | 10µM*
CCC/C=N/NC(=O)CNC(=O)c1ccccc1Cl | 6%[46.1 µM] | 5%[46.1 µM] | -16% | -68* | -16% | 28%
CCOc1ccc(CN2CCN(C(=O)c3cccc(F)c3)CC2)cc1 | ? | ? | -23% | ? | -25% | 11µM*
C[C@H]1[C@@H](NS(=O)(=O)Cc2ccccc2)CC[C@@]23CCCN2C(=O)CCC[C@@H]13 | . | . | . | 5 | . | .
O=c1[nH]c(=O)n(Cc2ccc(Oc3ccccc3)cc2)cc1Br | . | . | . | -37 | . | .
COc1ccc(Cl)cc1NC(=O)Cn1c(=O)n(Cc2cccs2)c(=O)c2cccnc21 | . | ? | 1% | -26 | -12% | .
SMILES | Lassa entry inh | MARV entry inh | Vaccinia Venus | HCMV inh | VACV mCherry inh | HCV inhibitor
Cc1no[n+]([O-])c1COc1cccc(/C=N/Nc2nncn2N)c1 | . | . | . | -82* | . | 4%
Cc1oc2c(c(C)cc3oc(=O)c(CC(=O)NCCc4ccccc4F)c(C)c32)c1C | 1%[46.1 µM] | 17%[46.1 µM] | -8% | ? | -18% | .
Cc1ccc(S(=O)(=O)N2CCCC(C(=O)N(Cc3cccs3)C3CC3)C2)cc1 (centres undefined) | ? | 5% | -20% | -39 | ? | 16µM*
c1ccc(COc2ccc(OCCCCN3CCCCC3)cc2)cc1 | -23% | ? | -25% | 39 | -13% | 25µM*
CCc1nccc2c1[nH]c1ccccc12 | . | . | -6% | . | -2% | 11µM*
NC(Cc1ccc(F)cc1)c1csc(NC(=O)NC(c2ccccc2)c2ccccc2)n1 (centres undefined) | . | . | ? | -103* | ? | .
c1cn2cc(-c3ccc4c(c3)OCO4)nc2s1 | 10µM* | ? | . | 31 | . | 6%
Cc1ccc(NC(=O)CSc2ncc(-c3ccccc3)n2C(=O)c2ccccc2)cc1 | 4% | 4% | . | 6 | . | 15%
Cc1cc(Cl)ccc1OCC(=O)OCC(=O)NC1CCCC1 | -11% | 0% | 5% | -14 | -13% | 22%
CCOC(=O)C1(CCOc2ccccc2)CCN(Cc2ccc(C)s2)CC1 | ? | ? | -7% | -82* | -7% | ?
CC(C)(C=O)C1=CC(=O)c2ccccc2C1=O | ? | ? | -13% | 0 | -27% | 7.1µM*
OCCN1CCN(CCCN2c3ccccc3C=Cc3ccccc32)CC1 | ? | 7.9µM* | . | -24 | . | .
CCCCC(=O)Nc1ccc(S(=O)(=O)N2CCCCC2c2cccnc2)cc1 (centres undefined) | -25% | 4% | -21% | ? | -6% | .
Cc1c(C(=O)N2CCN(C)CC2)sc2ncnc(NCC3(c4ccccc4)CCOCC3)c12 | . | . | 0% | . | i | .
C/C(=N\NC(=O)c1ccc(F)cc1)c1ccccn1 | . | . | ? | -98* | ? | 2.5µM*
Cc1nn(C)c(C)c1NC(=O)CCCSc1nc(-c2ccco2)cc(C(F)(F)F)n1 | -16% | ? | ? | ? | . | 2.2µM*
CCOc1ccc(CN2C(=O)c3ccccc3Sc3ccc(C(=O)N4CCN(C)CC4)cc32)cc1 | 1%[46.1 µM] | 0%[46.1 µM] | -9% | 14 | -10% | .
CCc1cccc2c1NC(=O)C21N2CCCC2C(C(=O)c2ccc3ccccc3c2)C12C(=O)Nc1ccccc12 (centres undefined) | ? | 10µM* | -15% | -93* | -16% | ?
Cc1oc(-c2cccc(Cl)c2)nc1CN1CCC(C(=O)NCCCN2CCN(c3ccccc3F)CC2)CC1 | -9%[46.1 µM] | 17%[46.1 µM] | -29% | -22 | -28% | .
COC(=O)c1ccc(N2CCN(C(=O)C3CC3)CC2)c([N+](=O)[O-])c1 | 12%[46.1 µM] | ? | 1% | -32 | -14% | -5%
COc1ccc(NC(=O)c2cc3c(-c4ccccc4F)nn(C)c3s2)c(OC)c1 | -27%[46.1 µM] | 9%[46.1 µM] | -3% | -18 | -21% | .

Screening results (PubChem)
